# Reference: publication PMC4336329 (PLoS ONE, 2015)
# Screen size: about 310,000 compounds; about 14,000 (4.5%) showed an effect of 50% or more. Effects have a minus sign here. This is one part of a sample in which strong results are shown more often than they occur.
# Target: human ether-à-go-go-related gene (hERG) potassium channel (human, UniProt Q12809)
# Test: primary screen, population patch clamp on CHO cells stably expressing hERG; higher = less effect of the substance
# 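Note: peak tail current of the secondary pulse compared with the same well before compound.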
# human ether-à-go-go-related gene (hERG) potassium channel, sequence (Q12809 whole entry, looked up): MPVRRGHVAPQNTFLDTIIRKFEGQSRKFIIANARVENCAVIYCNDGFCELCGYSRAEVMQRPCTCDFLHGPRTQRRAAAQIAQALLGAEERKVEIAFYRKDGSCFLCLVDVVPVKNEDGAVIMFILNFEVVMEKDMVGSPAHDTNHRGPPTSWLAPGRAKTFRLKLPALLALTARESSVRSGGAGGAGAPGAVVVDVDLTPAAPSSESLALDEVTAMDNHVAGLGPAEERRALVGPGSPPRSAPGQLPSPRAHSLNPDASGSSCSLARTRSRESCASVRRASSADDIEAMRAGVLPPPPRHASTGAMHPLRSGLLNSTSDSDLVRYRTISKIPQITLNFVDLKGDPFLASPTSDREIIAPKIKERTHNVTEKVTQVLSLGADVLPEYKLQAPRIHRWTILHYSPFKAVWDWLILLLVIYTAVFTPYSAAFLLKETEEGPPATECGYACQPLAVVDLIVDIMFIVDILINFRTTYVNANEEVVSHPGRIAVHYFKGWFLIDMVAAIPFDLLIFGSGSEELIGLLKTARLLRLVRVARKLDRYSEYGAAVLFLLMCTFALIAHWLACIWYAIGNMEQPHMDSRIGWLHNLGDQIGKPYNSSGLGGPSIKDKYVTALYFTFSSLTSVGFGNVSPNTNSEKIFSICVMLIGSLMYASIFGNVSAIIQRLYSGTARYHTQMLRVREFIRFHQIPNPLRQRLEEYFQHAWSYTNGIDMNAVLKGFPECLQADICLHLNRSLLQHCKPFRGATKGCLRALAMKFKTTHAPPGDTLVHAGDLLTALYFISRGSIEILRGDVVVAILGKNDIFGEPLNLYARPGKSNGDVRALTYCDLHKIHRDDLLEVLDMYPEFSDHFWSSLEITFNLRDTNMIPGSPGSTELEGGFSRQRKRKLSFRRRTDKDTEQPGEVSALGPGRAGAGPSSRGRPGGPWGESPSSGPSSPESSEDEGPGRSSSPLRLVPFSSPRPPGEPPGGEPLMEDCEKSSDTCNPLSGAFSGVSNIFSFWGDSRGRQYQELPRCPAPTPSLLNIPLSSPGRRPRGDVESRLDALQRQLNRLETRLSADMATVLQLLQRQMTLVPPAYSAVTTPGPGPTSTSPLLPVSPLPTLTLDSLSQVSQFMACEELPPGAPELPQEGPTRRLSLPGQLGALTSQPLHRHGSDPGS
row,SMILES,"hERG current change (%, negative = inhibition) at 10uM [%]"
1,CN1C(=O)c2c(sc3c2CC(C)(C)SC3)N2CCN=C12.Cl,-72.6
2,C=CCOc1ccccc1CN1CCSCC1,-11.2
3,CN1CCN(S(=O)(=O)c2ccc3c(c2)NC(=O)CS3)CC1,13.3
4,CC(C)(C)c1ccc(OCC(=O)O)cc1,17.9
5,Cc1cc(N2CCN(Cc3nc(-c4ccc(Cl)cc4)oc3C)CC2)cc(C)n1,-68.8
6,CCOCCCNC(=O)c1cn(CC)c2ccc(S(=O)(=O)N3CCC(C)CC3)cc2c1=O,-22.6
7,COc1ccc(N2CC(C(=O)N/N=C/c3ccc(C)cc3)CC2=O)cc1 (stereo not shown),-18.8
8,O=C(NCCc1ccccc1)c1c(O)c2cccc3c2n(c1=O)CC3,1.79
9,O=C(CNC(=O)c1ccc([N+](=O)[O-])cc1)c1ccccc1,-6.36
10,CCn1c(CNC(=O)c2cccnc2)cc2ccccc21,2.41
11,O=C(c1cccc(F)c1F)N1CCCC1,24.7
12,O=C(CSc1nnc(-c2cccnc2)o1)NNC(=O)c1ccc(Br)cc1,2.19
13,CCOC(=O)c1c(S(=O)(=O)NCC(=O)Nc2ccc(F)cc2)c(C)n(C)c1C,14.5
14,Cn1c(NC(=O)C[n+]2cc(-c3ccc(Cl)cc3)n3c2CCC3)cc(=O)n(C)c1=O.[Cl-],11.3
15,CCS(=O)(=O)c1ccc(O)c(NC(=O)COc2ccc(Br)cc2)c1,-3.73
16,Cc1ccccc1CN1CCN(C(=O)c2cc(-c3ccncc3)nc3ccccc23)CC1,-76.7
17,CCOC(=O)c1sc(NC(=O)c2ccc(S(=O)(=O)N3CCCCC3)cc2)nc1-c1ccccc1,18.1
18,CCN(CC)CCNC(=S)Nc1ccc2nc3n(c(=O)c2c1)CCCCC3,0.152
19,Cc1ccc(-n2c(SCC(=O)N3CC(=O)Nc4ccccc43)nc3ccccc3c2=O)cc1,-1.05
20,CC(C)(C)c1cc(NCCCn2ccnc2)n2ncc(-c3ccc(Cl)cc3)c2n1,12.1
21,CC1CC(C)CN(Cc2nc(N)nc(Nc3ccc4ccccc4c3)n2)C1 (stereo not shown),-79
22,Cc1oc(-c2cccc3ccccc23)nc1CN1CCN(c2ncnc3ccccc23)CC1,-11.9

row,SMILES,"hERG current change (%, negative = inhibition) at 10uM [%]"
1,CN1CCN(C(=O)/C(=C/c2ccccc2Cl)NC(=O)c2ccccc2)CC1,-10.8
2,COc1ccc(OCCOCCOc2ccc(C)cc2[N+](=O)[O-])cc1,-22.4
3,Cc1ccccc1OCC(O)CN.Cl.O (stereo not shown),-1.72
4,CCCCNC(=S)Nc1ccc2nc3n(c(=O)c2c1)CCCCC3,-43.6
5,CN(C)S(=O)(=O)c1cccc(NC(=O)CNC2CCCCC2)c1.O=C(O)C(=O)O,5.24
6,CCN(CC)CCNC(=O)c1cn(CC)c2cc(N3CCN(C(=O)c4ccco4)CC3)c(F)cc2c1=O.Cl,0.131
7,Cc1cc(N/N=C/c2ccco2)c2ccccc2n1,16.6
8,OCCC1CN(Cc2cccn2-c2cccnc2)CCN1CCc1ccccc1 (stereo not shown),-65.2
9,CCCn1c(=O)c2c(nc3n2CCN3Cc2ccco2)n(C)c1=O,-5.94
10,COc1cccc(NC(=O)CN(C)C(=O)c2ccc(N3CCCCC3)c([N+](=O)[O-])c2)c1,-12.9
11,O=C(NCCc1ccc(C(F)(F)F)cc1)C1CCC(=O)N(CCc2cccc(F)c2)C1 (stereo not shown),-51.4
12,Cc1nc2scc(-c3ccccc3)c2c(=O)n1N,-1.43
13,CCOc1cc(N2CCOCC2)c(OCC)cc1NC(=O)c1nc2nc(C)cc(C)n2n1,18.4
14,CN1CCN(C(c2ccccc2)c2ccc(Cl)cc2)CC1.Cl (stereo not shown),-60.9
15,CCOc1ccccc1NC(=O)C1C2CCC3C(CCC21)C3(Cl)Cl (stereo not shown),-13.4
16,O=C(CNC(=O)c1cccs1)c1ccc(Br)cc1,12.2
17,O=C(CCS(=O)(=O)c1cccc2nonc12)Nc1cccc2c1CCCC2,4.5
18,CCCC12CN3CCN(CC(C3)/C1=N\NC(=O)c1ccccc1N)C2,-4.19
19,O=C(Nc1ccc(OCC(=O)N2CCOCC2)cc1)Nc1cccc(Cl)c1,-7.18
20,CCCc1ccc(S(=O)(=O)N/N=C\c2ccc3c(c2)OCO3)cc1,-0.771
21,Cc1cccc(NC(=O)Cn2cccc2)c1,-5.5
22,CC(NC(=O)C(C(=O)c1cccc([N+](=O)[O-])c1)n1cc(Cl)ccc1=O)c1ccccc1 (stereo not shown),-15

row,SMILES,"hERG current change (%, negative = inhibition) at 10uM [%]"
1,Cc1cccc(CSc2nnc(-c3ccccn3)n2N)c1,2.88
2,CCN(CC)CCOC(=O)c1ccc(NC(=O)CCNC(=O)Cn2ccc3ccccc3c2=O)cc1,11.8
3,O=C(NCCS(=O)(=O)N1CCN(c2ccccc2F)CC1)c1ccco1,-16.5
4,O=C(NCc1ccc(Cl)cc1)C1CCCN(c2cnccn2)C1 (stereo not shown),-66.5
5,COc1ccc(C2=NS(=O)(=O)N(C)C(C(=O)NCc3cccs3)=C2)cc1OC,-53.9
6,O=C(c1cc(=O)c2ccccc2o1)N1CCN(c2ccccc2)CC1,1.71
7,Cc1cccc(C(=O)NC2CC3CCCC(C2)N3S(=O)(=O)c2ccccc2)c1 (stereo not shown),-77.2
8,COc1ccc(OCC(=O)Nc2ccc3c(c2)nc(CCN2CCC(C)CC2)n3C)cc1,-75.4
9,Cn1c(=O)[nH]c(=O)c2c1nc(OC(=O)c1ccccc1)n2CC(O)COc1ccccc1 (stereo not shown),23.2
10,O=C(NCCc1cccc(F)c1)C1CCCN(c2nc3ccccc3s2)C1 (stereo not shown),7.76
11,CCOC(=O)c1c(NC(=O)C2C3C=CC(C3)C2C(=O)O)sc2c1CCC(C)C2 (stereo not shown),-6.93
12,CCCCN(Cc1ccccc1)C(=O)C1CCN(Cc2sccc2C)CC1.O=C(O)C(=O)O,-68.3
13,CC1CN(C(=O)c2ccc(NS(=O)(=O)c3ccc(F)cc3)cc2)CC(C)O1 (stereo not shown),3.67
14,CCCCOC(=O)c1sc2nc(N3CCOCC3)c3c(c2c1N)CC(C)(C)OC3,9.29
15,CC(=O)Nc1ccc(NC(=O)CSc2ccc(-c3cccnc3)nn2)cc1,24.7
16,CN1CCN(C2=Cc3ccccc3Sc3cc(F)ccc32)CC1.O=C(O)/C=C\C(=O)O,-62.8
17,Cc1cc(C(=O)N/N=C/c2cc([N+](=O)[O-])ccc2O)c2ccccc2n1,6.35
18,Cc1cccc(Nc2nc(N)nc(CN3CCN(c4ccccc4)CC3)n2)c1,-54.5
19,O=c1c2ccccc2nc(/C=C/c2ccco2)n1-c1ccccc1O,-13.3
20,O=C(NCCCN1CCOCC1)/C(=C/c1ccco1)NC(=O)c1ccccc1,1.44
21,O=C(CN1C(=O)CSc2ccc(S(=O)(=O)N3CCOCC3)cc21)NCCCN1CCc2ccccc2C1,-66.3
22,CCOC(=O)c1cc(C)n(-c2ccc(OC)c(OC)c2)c1C,-16.5

row,SMILES,"hERG current change (%, negative = inhibition) at 10uM [%]"
1,O=C(N/N=C/c1ccccc1O)C1CCCC1,8.05
2,COc1ccc2c(N)c(C(=O)NN)[nH]c2c1,2.16
3,NC(=O)CSc1n[nH]c(-c2ccco2)n1,24
4,O=c1c(Cc2ccc(Cl)cc2)c(O)ccn1Cc1cccs1,4.04
5,CO/N=C/NC(=O)NOCc1ccc(Cl)cc1Cl,-11.5
6,Cc1cccc(N2C(=O)CN(Cc3sccc3C)C2=S)c1,-7.83
7,CCOC(=O)C1(CCOc2ccccc2)CCN(Cc2cccc(O)c2)CC1,-63.1
8,O=S(=O)(c1ccc(Oc2ccc(S(=O)(=O)N3CCOCC3)cc2)cc1)N1CCOCC1,9.29
9,O=C(CN(Cc1ccccc1F)C(=O)c1ccco1)NCc1ccc(F)cc1,-50.7
10,Cc1ccc2ccc3cccc4ccc1c2c34,14
11,c1csc(CNc2nc3ccccc3n2CCN2CCOCC2)c1,-28
12,COc1cc(COCC(O)CN2CCCCC2C)cc(OC)c1OC.Cl (stereo not shown),20.6
13,C/C(=N\Nc1cc(N2CCOCC2)ncn1)c1cccc([N+](=O)[O-])c1,4.5
14,C=CCn1c(SCC(=O)Nc2ccccc2F)nc2ccccc2c1=O,5.56
15,COC(=O)c1nn(-c2ccc(OC)cc2)c(=O)cc1NN,26.7
16,COc1ccc(-c2oc(=O)c3cc(OC)c(OC)cc3c2C(F)(F)F)cc1,23.7
17,CCN(Cc1ccccc1)C(=O)C1CCN(CC2CC=CCC2)CC1.O=C(O)C(=O)O (stereo not shown),-46.9
18,Cc1ccc(NC(=S)N2CCC(N(C)CC3CCCO3)CC2)cc1 (stereo not shown),-4.57
19,C[C@@H]1CN=C2N(CCNC(=O)CCC3CCCCC3)[C@H](Cc3ccc(O)cc3)CN21,-0.311
20,COc1cc(O)c(C(CCN2CCCC(C)C2)c2ccc3c(c2)OCO3)c(OC)c1 (stereo not shown),-77.5
21,Cc1cc(N2CCOCC2)nc2ccc(NC(=S)NC(C)C)cc12,-12.4
22,O=c1[nH]c(=O)n(CCC2=CCCCC2)c(O)c1C=NCCN1CCNCC1,-11.7
